These results are taken from the supplement of paper PMC11383364.

Structures are written as SMILES. ± gives the standard deviation of the averaged measurements.

The experiment concerns SUM149. Kind of experiment: percent difference in area under dose-response curve of relative cell number, RPMI vs HPLM; higher = drug relatively more effective in HPLM than RPMI (negative = less effective in HPLM). To be noted: treatment time: 72 h; dose range: 10-point, 1 nM to 20 µM; media compared: RPMI vs HPLM.

Consider `O=C(c1ccc(OCCN2CCCCC2)cc1)c1c(-c2ccc(O)cc2)sc2cc(O)ccc12` [Evista], for which the “percent difference in area under dose-response curve” value (“percent difference in area” for short) is 2.48%.

Regarding `C[C@@H](O[C@H]1OCCN(Cc2n[nH]c(=O)[nH]2)[C@H]1c1ccc(F)cc1)c1cc(C(F)(F)F)cc(C(F)(F)F)c1` [Aprepitant], the “percent difference in area” value is -2%.

In the case of `CC(=O)c1c(C)c2cnc(Nc3ccc(N4CCNCC4)cn3)nc2n(C2CCCC2)c1=O`, the “percent difference in area” value was -11.4%.

On to `Cc1ccc(C(=O)N(CCCN)[C@@H](c2nc3cc(Cl)ccc3c(=O)n2Cc2ccccc2)C(C)C)cc1` [Ispinesib], for which the “percent difference in area” value was -43.4%.

In the case of `Cc1[nH]c(/C=C2\C(=O)Nc3ccc(S(=O)(=O)Cc4c(Cl)cccc4Cl)cc32)c(C)c1C(=O)N1CCC[C@@H]1CN1CCCC1`, the “percent difference in area” value was -10.1%.

Turning to `OCCN(CCO)c1nc(N2CCCCC2)c2nc(N(CCO)CCO)nc(N3CCCCC3)c2n1` [Dipyridamole], the “percent difference in area” value is 2.66%.

`CCCc1cc(-c2nc(-c3ccc(C)cc3)cs2)ccn1` [Fatostatin_A]: the “percent difference in area” value was -2.81%.

With `CNC(=O)c1cc(Oc2ccc(NC(=O)Nc3ccc(Cl)c(C(F)(F)F)c3)c(F)c2)ccn1` [Regorafenib], the “percent difference in area” value is -5.08%.

Regarding `CC(C)(C)c1cc(NC(=O)Nc2ccc(-c3cn4c(n3)sc3cc(OCCN5CCOCC5)ccc34)cc2)no1` [Quizartinib], the “percent difference in area” value was -0.334%.

For the compound `Cc1ccc(NC(=O)c2ccc(CN3CCN(C)CC3)cc2)cc1Nc1nc(-c2cccnc2)cs1` [Masitinib], the “percent difference in area” value is -3.29%.

As to `CCc1nc(N)nc(N)c1-c1ccc(Cl)cc1` [Pyrimethamine], the “percent difference in area” value stood at 33.6%.

As for `CC[C@]1(O)C[C@@H]2CN(CCc3c([nH]c4ccccc34)[C@@](C(=O)OC)(c3cc4c(cc3OC)N(C)[C@H]3[C@@](O)(C(=O)OC)[C@H](OC(C)=O)[C@]5(CC)C=CCN6CC[C@]43[C@@H]65)C2)C1` [Vinblastine], the “percent difference in area” value is -27.2%.

For `S=c1[nH]cnc2nc[nH]c12` [Mercaptopurine], the “percent difference in area” value is -43.4%.

In the case of `Cc1nccn1-c1ccc(Sc2cccc(C3(C(N)=O)CCOCC3)c2)cc1`, the “percent difference in area” value was -9.07%.

As for `CN(C)CCOc1ccc(-c2nc(-c3ccncc3)c(-c3ccc4c(c3)CC/C4=N\O)[nH]2)cc1`, the “percent difference in area” value was -4.32%.

For `C[C@H]1[C@H](OC(=O)CCC(=O)O)O[C@@H]2O[C@@]3(C)CC[C@H]4[C@H](C)CC[C@@H]1[C@@]24OO3` [Artesunate], the “percent difference in area” value is -1.87%.

As to `Cc1nc(=O)c2cc(CN(C)c3ccc(C(=O)N[C@@H](CCC(=O)O)C(=O)O)s3)ccc2[nH]1` [Raltitrexed], the “percent difference in area” value came out at 0.127 ± 13%.

`CNC(=O)c1ccccc1Sc1ccc2c(/C=C/c3ccccn3)n[nH]c2c1` [Axitinib]: the “percent difference in area” value was -0.398%.

As for `CC1=C(/C=C/C(C)=C/C=C/C(C)=C\C(=O)O)C(C)(C)CCC1` [Isotretinoin], the “percent difference in area” value is -4.74%.

For the compound `Nc1nccc(Oc2ccc(NC(=O)c3c[nH]cc(-c4ccc(F)cc4)c3=O)cc2F)c1Cl`, the “percent difference in area” value is -4.65%.

For the compound `COc1ccc(C2=N[C@H](c3ccc(Cl)cc3)[C@H](c3ccc(Cl)cc3)N2C(=O)N2CCNC(=O)C2)c(OC(C)C)c1` [Nutlin3b], the “percent difference in area” value was found to be 2.03%.

Consider `COc1cc2ncnc(Nc3ccc(F)c(Cl)c3)c2cc1NC(=O)/C=C/CN1CCCCC1` [Dacomitinib], for which the “percent difference in area” value is -9.71%.

For the compound `COc1cc2c(Oc3ccc4[nH]c(C)cc4c3F)ncnc2cc1OCCCN1CCCC1` [Cediranib], the “percent difference in area” value came out at 1%.

`CNc1nc(-c2ccc3c(N)n[nH]c3c2)cc(N2C[C@@H](C(=O)NC3CCCCC3)CC[C@H]2C)n1`: the “percent difference in area” value is -4.83%.

Turning to `O=c1cnn([C@@H]2O[C@H](CO)[C@@H](O)[C@H]2O)c(=O)[nH]1` [6_Azauridine], the “percent difference in area” value came out at 15.1%.

For the compound `Nc1ccn([C@@H]2C=C(CO)[C@@H](O)[C@H]2O)c(=O)n1` [Cyclopentenyl_cytosine], the “percent difference in area” value was found to be 2.58%.

Regarding `C#Cc1cccc(Nc2ncnc3cc(OCCOC)c(OCCOC)cc23)c1` [Erlotinib_HCl], the “percent difference in area” value was -0.149%.

For the compound `CC(=O)[C@]1(O)Cc2c(O)c3c(c(O)c2[C@@H](O[C@H]2C[C@H](N)[C@H](O)[C@H](C)O2)C1)C(=O)c1ccccc1C3=O` [Idarubicin_HCl], the “percent difference in area” value was -49.3%.

As for `Clc1ccc(Nc2nnc(Cc3ccncc3)c3ccccc23)cc1` [Vatalanib_2HCl], the “percent difference in area” value is -4.56%.

For `NC1(c2ccc(-c3nc4ccn5c(=O)[nH]nc5c4cc3-c3ccccc3)cc2)CCC1`, the “percent difference in area” value was 0.884%.

On to `C=CCc1cccc(/C=N/NC(=O)CN2CCN(Cc3ccccc3)CC2)c1O`, for which the “percent difference in area” value was -12.9%.

In the case of `CNC(=O)c1cc(Oc2ccc(NC(=O)Nc3cc(C(C)(C)C)nn3-c3ccc4ncccc4c3)c(F)c2)ccn1`, the “percent difference in area” value is -8.43%.

For `CC1(C)C=C(CN2C/C(=C\c3ccc(F)cc3)C(=O)/C(=C/c3ccc(F)cc3)C2)C(C)(C)N1O`, the “percent difference in area” value is 2.04%.

On to `C/C=C1\NC(=O)[C@H]2CSSCC/C=C/[C@H](CC(=O)N[C@H](C(C)C)C(=O)N2)OC(=O)[C@H](C(C)C)NC1=O` [Romidepsin], for which the “percent difference in area” value is -30.5%.

`COc1cccc2c(NCc3ccccc3)nc(-n3c(N)nc4ccccc43)nc12`: the “percent difference in area” value was -7.47%.

As for `O=C(O[C@@H]1Cc2c(O)cc(O)cc2O[C@@H]1c1cc(O)c(O)c(O)c1)c1cc(O)c(O)c(O)c1` [_Epigallocatechin_gallate], the “percent difference in area” value was 3.46%.

With `Nc1ccccc1NC(=O)c1ccc(CNC(=O)OCc2cccnc2)cc1` [Entinostat], the “percent difference in area” value is -2.21%.

In the case of `CN(NC(=O)CC(=O)NN(C)C(=S)c1ccccc1)C(=S)c1ccccc1` [Elesclomol], the “percent difference in area” value was -21.3 ± 1.7%.

`O=c1cc(N2CCOCC2)oc2c(-c3cccc4c3sc3ccccc34)cccc12`: the “percent difference in area” value was -2.53%.

Turning to `Cc1cccc(-c2[nH]c(C(C)(C)C)nc2-c2ccc3nccnc3c2)n1`, the “percent difference in area” value was -7.49%.

As for `Cc1c(C(=O)Nc2ccc(N3C[C@@H](C)O[C@@H](C)C3)nc2)cccc1-c1ccc(OC(F)(F)F)cc1`, the “percent difference in area” value is -7%.

For `COc1cc(OC2CCN(C)CC2)ccc1Nc1ncc2c(n1)n(C1CCCC1)c(=O)n2C`, the “percent difference in area” value is -4.5%.

In the case of `COc1ncc(-c2ccc3nccc(-c4ccnnc4)c3c2)cc1NS(=O)(=O)c1ccc(F)cc1F`, the “percent difference in area” value is -12.4%.

`Cc1cc(Nc2cc(N3CCN(C)CC3)nc(/C=C/c3ccccc3)n2)n[nH]1`: the “percent difference in area” value was -2.84%.

Take `COc1cc(Br)c(Nc2nc(-c3c(C)nc4ncccn34)cs2)c(Br)c1`: the “percent difference in area” value is -0.202%.

As for `CCOC(=O)c1cnc2ccc(-c3cncc(NS(=O)(=O)c4ccccc4)c3)cn12`, the “percent difference in area” value was -8.07%.

For `CCc1c2c(nc3ccc(OC(=O)N4CCC(N5CCCCC5)CC4)cc13)-c1cc3c(c(=O)n1C2)COC(=O)[C@]3(O)CC` [Irinotecan_HCl_Trihydrate], the “percent difference in area” value is -10.1%.

For `O=C(O)c1ccc(-c2c[nH]c3ncc(-c4ccccc4)cc23)cc1C1CCCC1`, the “percent difference in area” value is -9.42%.

With `CN[C@H]1CN(c2ccc3c(=O)c(C(=O)O)cn(-c4nccs4)c3n2)C[C@@H]1OC` [Voreloxin], the “percent difference in area” value was -18%.

`Oc1nc(-c2ccc(C(F)(F)F)cc2)nc2c1CSCC2`: the “percent difference in area” value is -0.882%.

With `Nc1nc(F)nc2c1ncn2[C@@H]1O[C@H](CO)[C@@H](O)[C@@H]1O` [Fludarabine], the “percent difference in area” value was -2.56 ± 3.2%.

As to `CN1CC[C@H](c2c(O)cc(O)c3c(=O)cc(-c4ccccc4Cl)oc23)[C@H](O)C1` [Flavopiridol], the “percent difference in area” value was -2.56%.

In the case of `CNCc1ccc(-c2[nH]c3cc(F)cc4c3c2CCNC4=O)cc1` [Rucaparib], the “percent difference in area” value is -14.3%.

`C#CC[C@H](c1nc2cc(Cl)ccc2c(=O)n1Nc1ccccc1)N(CCCN)C(=O)c1cccc(Cl)c1F`: the “percent difference in area” value is -7.78%.

Consider `O=S(=O)(N=Cc1c(O)ccc2ccccc12)c1cccs1`, for which the “percent difference in area” value was -2.44%.

As for `COc1cccc(-c2cc(F)ccc2[C@H]2Cc3nc(N)nc(C)c3C(=O)N2)n1`, the “percent difference in area” value was -28.8%.

`Cc1cc(/C=C/c2ccc3cc(N(C)C)ccc3[n+]2C)c(C)n1-c1ccccc1` [Pyrvinium_pamoate]: the “percent difference in area” value is -34.5%.

`CCNC(=O)c1noc(-c2cc(C(C)C)c(O)cc2O)c1-c1ccc(CN2CCOCC2)cc1`: the “percent difference in area” value was -30%.

For the compound `Cc1cc(Nc2cc(N3CCN(C)CC3)nc(Sc3ccc(NC(=O)C4CC4)cc3)n2)n[nH]1`, the “percent difference in area” value is -14.9%.

Regarding `Cc1cc(Nc2nc(N[C@@H](C)c3ncc(F)cn3)ncc2Cl)[nH]n1`, the “percent difference in area” value was -7.89%.

With `CC(C)C[C@H](NC(=O)CNC(=O)c1cc(Cl)ccc1Cl)B1OC(=O)C(CC(=O)O)(CC(=O)O)O1`, the “percent difference in area” value was -1.48%.

Take `CC(C)n1nc(-c2ccc3oc(N)nc3c2)c2c(N)ncnc21`: the “percent difference in area” value was found to be 0.531%.

Take `Cc1cc([N+](=O)[O-])ccc1NS(=O)(=O)c1cc(Cl)ccc1Cl`: the “percent difference in area” value is 11.9%.

For the compound `FC(F)c1nc2ccccc2n1-c1nc(N2CCOCC2)nc(N2CCOCC2)n1`, the “percent difference in area” value amounted to 1.79%.

Take `CC[C@H](CO)Nc1nc(NCc2ccccc2)c2ncn(C(C)C)c2n1` [Roscovitine]: the “percent difference in area” value is -1.29%.

For the compound `CCn1c(-c2nonc2N)nc2c(C#CC(C)(C)O)ncc(OC[C@H]3CCCNC3)c21`, the “percent difference in area” value is 4.22%.

As to `Cc1cnc(-c2cnc(NCCNc3ccc(C#N)cn3)nc2-c2ccc(Cl)cc2Cl)[nH]1`, the “percent difference in area” value was 7.14%.

Turning to `Cc1ccc(NC(=O)c2ccc(CN3CCN(C)CC3)cc2)cc1Nc1nccc(-c2cccnc2)n1` [Imatinib], the “percent difference in area” value was -5.87%.
